Reference: ChEMBL document CHEMBL2218924, “A broad activity screen in support of a chemogenomic map for kinase signalling research and drug discovery” (Biochem J, 2013)

molecular target: Protein kinase C alpha type (Homo sapiens) (UniProt P17252); details: at 10 µM

SMILES	residual activity
CCCCc1c(-c2ccc(O)cc2)[nH]c2nccnc12	100%
COc1ccc(CNC(=O)Nc2ncc([N+](=O)[O-])s2)cc1	101%
O=C1Cc2c([nH]c3ccc(Br)cc23)-c2ccccc2N1	70%
CC(C)c1nn(-c2c(Cl)cccc2Cl)c2nc(Cc3ccc(OCCO)cc3)[nH]c(=O)c12	107%
Cc1cc(C)c(/C=C2\C(=O)Nc3ccccc32)[nH]1	104%
O=c1cc(N2CCNCC2)oc2c(-c3ccccc3)cccc12	102%
O=c1cc(N2CCOCC2)oc2c1ccc1ccccc12	96%
COc1cc2nccc(Oc3ccc(NC(=O)Nc4cc(C)on4)c(Cl)c3)c2cc1OC	101%
O=C(Nc1nc2ccccc2n1CCN1CCOCC1)c1cccc([N+](=O)[O-])c1	102%
COc1ccc(Cl)cc1NC(=O)Nc1cc(C)nc2ccccc12	98%
Nc1nc(Nc2ccc(S(N)(=O)=O)cc2)nn1C(=O)c1c(F)cccc1F	18%
O=C1C(Cl)=C(N2C(=O)CCC2=O)C(=O)c2ccccc21	3%
CC(C)[C@H](CO)Nc1nc(Nc2cc(N)cc(Cl)c2)c2ncn(C(C)C)c2n1	97%
NC(=O)c1ccc(-c2nc(-c3ccc4c(c3)OCCO4)c(-c3ccccn3)[nH]2)cc1	96%
O=C1NC(=O)C(c2cn(CCCn3ccnc3)c3ccccc23)=C1Nc1ccccc1	2%

molecular target: Protein kinase C beta type (Homo sapiens) (UniProt P05771); details: at 1 µM
Sequence (P05771 2-671 limits assumed): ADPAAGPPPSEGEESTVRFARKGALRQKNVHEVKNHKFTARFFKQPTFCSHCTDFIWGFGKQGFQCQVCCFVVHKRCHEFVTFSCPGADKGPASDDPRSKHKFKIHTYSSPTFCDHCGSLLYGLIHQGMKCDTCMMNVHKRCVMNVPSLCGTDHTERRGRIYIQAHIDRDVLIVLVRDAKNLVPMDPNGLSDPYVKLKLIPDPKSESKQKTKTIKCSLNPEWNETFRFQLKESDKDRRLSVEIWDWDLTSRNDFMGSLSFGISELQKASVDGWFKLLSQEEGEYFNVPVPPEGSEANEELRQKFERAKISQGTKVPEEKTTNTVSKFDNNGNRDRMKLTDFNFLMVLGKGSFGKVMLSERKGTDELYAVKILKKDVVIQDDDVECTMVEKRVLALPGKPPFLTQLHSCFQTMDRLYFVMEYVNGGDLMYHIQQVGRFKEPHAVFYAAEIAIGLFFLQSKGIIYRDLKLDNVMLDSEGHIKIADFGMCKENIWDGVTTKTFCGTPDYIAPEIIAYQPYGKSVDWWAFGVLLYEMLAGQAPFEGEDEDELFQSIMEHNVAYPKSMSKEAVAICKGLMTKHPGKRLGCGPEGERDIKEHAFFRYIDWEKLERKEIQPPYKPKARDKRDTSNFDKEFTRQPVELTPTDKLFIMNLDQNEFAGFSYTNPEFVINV

SMILES	residual activity
N#C/C(=C1/Nc2ccccc2S1)c1ccnc(NCCc2cccnc2)n1	125%
CC(C)c1nn(-c2c(Cl)cccc2Cl)c2nc(Cc3ccc(OCCO)cc3)[nH]c(=O)c12	125%
O=c1cc(N2CCOCC2)oc2c1ccc1ccccc12	104%
COc1cc2nccc(Oc3ccc(NC(=O)Nc4cc(C)on4)c(Cl)c3)c2cc1OC	107%
O=S(=O)(c1cccc2cnccc12)N1CCCNCC1	75%
Nc1nccc(-c2c(-c3ccc(F)cc3)ncn2C2CCNCC2)n1	115%
NC(=O)c1ccc(-c2nc(-c3ccc4c(c3)OCCO4)c(-c3ccccn3)[nH]2)cc1	124%
O=C1NC(=O)C(c2cn(CCCn3ccnc3)c3ccccc23)=C1Nc1ccccc1	19%

molecular target: Protein kinase C beta type (Homo sapiens) (UniProt P05771); details: at 10 µM

SMILES	residual activity
N#C/C(=C1/Nc2ccccc2S1)c1ccnc(NCCc2cccnc2)n1	121%
CC(C)c1nn(-c2c(Cl)cccc2Cl)c2nc(Cc3ccc(OCCO)cc3)[nH]c(=O)c12	106%
O=c1cc(N2CCOCC2)oc2c1ccc1ccccc12	95%
COc1cc2nccc(Oc3ccc(NC(=O)Nc4cc(C)on4)c(Cl)c3)c2cc1OC	97%
O=S(=O)(c1cccc2cnccc12)N1CCCNCC1	46%
Nc1nccc(-c2c(-c3ccc(F)cc3)ncn2C2CCNCC2)n1	69%
NC(=O)c1ccc(-c2nc(-c3ccc4c(c3)OCCO4)c(-c3ccccn3)[nH]2)cc1	121%
O=C1NC(=O)C(c2cn(CCCn3ccnc3)c3ccccc23)=C1Nc1ccccc1	2%
Fc1ccc(-c2nc3n(c2-c2ccncc2)CCS3)cc1	82%
